Source: PubChem BioAssay (NCI)
About 83,000 compounds went through this panel and 20% of them were active in at least one assay; those are over-represented in the sample as a whole.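 Cell lines were cultured in 96-well plates, exposed to a single compound concentration, and assessed for percent growth 48 hours later.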 A number with no mark means an inactive call. Activity calls are given as the source filed them. Rule for the calls: active = growth percent below 10; inactive = the rest.

Experiments:
Assay in all cases: NCI-60 one-dose screen, 48 h (100 = growth as untreated, 0 = no growth, -100 = all killed)
Conditions in all cases: 10 µM unless noted
NCI-H23 lung = test system: NCI-H23 lung
NCI-H226 lung = test system: NCI-H226 lung
NCI-H322M lung = test system: NCI-H322M lung
HOP-62 NSCLC = test system: HOP-62 NSCLC
NCI-H460 lung = test system: NCI-H460 lung
HOP-92 NSCLC = test system: HOP-92 NSCLC
NCI-H522 lung = test system: NCI-H522 lung
A549/ATCC NSCLC = test system: A549/ATCC NSCLC
786-0 renal = test system: 786-0 renal
COLO 205 colon = test system: COLO 205 colon

SMILES | growth (NCI-H23 lung) | growth (NCI-H226 lung) | growth (NCI-H322M lung) | growth (HOP-62 NSCLC) | growth (NCI-H460 lung) | growth (HOP-92 NSCLC) | growth (NCI-H522 lung) | growth (A549/ATCC NSCLC) [%] | growth (786-0 renal) | growth (COLO 205 colon)
COC(=O)c1sccc1-c1cc(O)c(C(=O)Nc2ccccc2)s1 | 83% | 90.9% | 93.3% | 92.2% | 104% | 97.9% | 90.9% | 91.5 | 106% | 102%
Cc1ncc(C(=O)Nc2ccc(CN3CCN(C)CC3)c(C(F)(F)F)c2)cc1C#Cc1cnc(N)c2ccc(C#N)cc12 | 29.5% | 0.011% (active) | 27.9% | -7.92% (active) | 11.2% | -20.2% (active) | 27.2% | 22.9 | -70.1% (active) | 5.29% (active)
CN(C)c1ccc(C(=S)c2ccc(N(C)C)cc2)cc1 | 78.9% | 85.9% | 103% | 65.8% | 92.6% | 71.3% | 29% | 67 | 95.6% | 62%
COc1cc2c(c(OC)c1OC)C(=O)CC(c1cccc(C(=O)Nc3ccc(C#N)cc3)c1)O2 (centres undefined) | 78.7% | 46.9% | 90.8% | 91.5% | 89.3% | 64.6% | 46.8% | 87.4 | 90.4% | 85.8%
CCOC(=O)c1c(NC(=O)c2ccccc2)sc2c3c(ccc12)OCN(C)C3 | 12.8% | 87.8% | -11.3% (active) | 52.2% | -67.9% (active) | -4.6% (active) | -51.4% (active) | 22.2 | -79% (active) | -54.7% (active)
CCOC(=O)C/C(=N\Nc1cc(=O)[nH]c2ccc(OC)cc12)C(=O)OCC | 99.4% | 97.6% | 94.9% | 105% | 100% | 87.2% | 109% | 105 | 107% | 114%
COc1ccc2cc(-c3nc4ccc(C)cn4c3NCc3ccco3)c(=O)[nH]c2c1 | 70.2% | 76.4% | 74.1% | 90.7% | 88.9% | 20.6% | 87.3% | 85.2 | 67.9% | 76%
Nc1cc(C(=O)O)cc(-n2c(O)c(C=C3N=c4ccccc4=N3)sc2=S)c1 | 92.6% | 85.4% | 99.2% | 100% | 98% | 81.6% | 92.7% | 104 | 102% | 103%
COc1ccc(CNc2ccc3nc(NC(=O)CN4CCCCCC4)sc3c2)cc1 | 71.1% | 80% | 106% | 113% | 94.9% | 77.6% | 70.3% | 80.5 | 104% | 82.4%
Cc1ccc(Cc2cnc(NC(=O)/C=C/c3ccc(C)o3)s2)cc1 | 56% | 69.9% | 48.1% | 53.6% | 12% | 59.5% | 19.3% | 35.7 | 42% | 23.2%
Brc1ccc(Nc2nc(Nc3cnc4ccccc4c3)c3[nH]cnc3n2)cc1 | 76% | 64.1% | 105% | 64.6% | 65% | 26% | 54.2% | 79.6 | 49.4% | 90.4%
Nc1nc(C(=O)N/N=C/c2ccc(F)cc2)nn1-c1ccc(S(N)(=O)=O)cc1 | 101% | 99% | 91.1% | 98.8% | 106% | 98.9% | 88.8% | 95 | 97.2% | 112%
CCOC(=O)c1nnn(-c2no[n+]([O-])c2-c2ccc(OC)cc2)c1COc1cccc2cccnc12 | 31.6% | 8.91% (active) | 98.8% | 30.6% | 8.47% (active) | 17.6% | -52.7% (active) | 71.9 | 25.8% | -25% (active)
CC(C)c1ccc2c(c1)CC[C@H]1[C@](C)(C(=O)OCC#CCN3CCCC3)CCC[C@]21C | 61.3% | 81.8% | 93.8% | 94.1% | 96.9% | 65.2% | 85.8% | 75 | 84.1% | 44.7%
Cc1nc([P+](c2ccccc2)(c2ccccc2)c2ccccc2)c(N2CCCCC2)o1 | 17.1% | 53.9% | 78.4% | 30.3% | 12.7% | 16.7% | 28.8% | 32.8 | 60.3% | -45.3% (active)
COc1cc(C=C2C(=O)NC(=S)NC2=O)cc(CN2CCCC2)c1O | 103% | 103% | 105% | 103% | 109% | 92.8% | 96.4% | 96.6 | 102% | 120%
COc1ccc(C2CC(c3ccccc3)=NN2C(=O)c2cc(OC)c(OC)c(OC)c2)cc1O (centres undefined) | 35.6% | 27.4% | 57.5% | 49.4% | 6.52% (active) | 28% | -3.83% (active) | 29.5 | 20.4% | 71%
Cc1ccc(C(=O)c2ccc(CC(=O)N/N=C/c3cccc(O)c3O)n2C)cc1 | 45.4% | 69.1% | 54.4% | 49.9% | 8.65% (active) | 56.3% | 48.8% | 58.7 | 76.4% | 63%
COc1ccc(OC)c(Nc2nnc(-c3cc(OC)c(OC)c(OC)c3)o2)c1 | 90.5% | 96.6% | 98.4% | 94.7% | 107% | 107% | 76.6% | 101 | 95% | 104%
c1cc(OCCN2CCCC2)ccc1CNc1ccc2nc(CCC3CCCCC3)[nH]c2c1 | 81.9% | 51.3% | 78.2% | 57.8% | 52.6% | 25.3% | 63.2% | 50.2 | -60.1% (active) | -73.9% (active)
O=C(NCCCCO)c1cncnc1Nc1ccc2c(ccn2Cc2cccc(F)c2)c1 | 97.6% | 100% | 72.9% | 94.4% | 101% | 92.1% | 76.9% | 84.4 | 92.4% | 97.7%
O=C1NC(=O)C(c2coc3cc(Br)ccc23)=C1c1c[nH]c2ccccc12 | 77.5% | 67.2% | 77.7% | 38.9% | 19.5% | 70.4% | 51.1% | 33.5 | 69.5% | 35.1%
COc1cc(O)c2c(=O)c3c(CC=C(C)C)cc(OC)c(O)c3oc2c1 | 41.4% | 78.7% | 38.3% | 25.4% | 12.5% | 80.8% | -12.9% (active) | 35.6 | 36.1% | 112%
COc1ccc(C(=O)C/C(=C\c2ccc(O)c(OC)c2)C(=O)NN)cc1 | 68.9% | 91.7% | 82% | 67.4% | 43.6% | 69.5% | 52.1% | 80 | 112% | 106%
O=c1cc(C(F)(F)F)c2cc(-c3cc4ccccc4c(=O)o3)c(O)cc2o1 | 54.9% | 68.4% | 87.6% | 82.6% | 58.9% | -0.397% (active) |  | 78.5 | 80.2% | 107%
CS(=O)/C(C#N)=C\C=C\c1cccc(Cl)c1 (centres undefined) | -7.77% (active) | 36.1% | 24.1% | 17.1% | 3.71% (active) | -5.77% (active) | -9.88% (active) | 20 | 19.2% | -22% (active)
